Records with an inconclusive call do not appear. Entries that show only a call come without a potency. The source made the active and inactive calls. Calls follow the shape of the full dose curve.
Assay: qHTS for Inhibitors of Cell Surface uPA Generation: Wild-type Protective Antigen (WT-PrAg) Counterscreen for Cherry-picked Compounds
Details: cells, WT protective antigen toxicity counterscreen; series mostly up to 115 µM

| SMILES | Potency |
| --- | --- |
| CNS(=O)(=O)c1cc(-c2nnc(Nc3ccc(CC(N)=O)cc3)c3ccccc23)ccc1C | inactive |
| Fc1ccc(CNc2ccccn2)cc1 | inactive |
| COc1ccccc1CN1CC(C(=O)NCc2cccc(C)n2)CCC1=O (stereo not drawn) | inactive |
| O=C(COC(=O)C1CC2C=CC1C2)NCc1ccccc1Cl (stereo not drawn) | inactive |
| CC(C)(C)NC(=O)C(c1cccs1)N(C(=O)c1csnn1)c1ccccc1F (stereo not drawn) | inactive |
| O=C(CCCC(=O)N(c1cccc(F)c1)C(C(=O)NC1CCCC1)c1ccc(O)cc1)Nc1ccccn1 (stereo not drawn) | inactive |
| O=C(O)COc1ccccc1/C=N/NC(=O)CNC(=O)c1ccco1 | inactive |
| CC1(CC(=O)N/N=C/c2cc(Br)c(O)cc2O)OCCO1 | inactive |
| CCN(CC)C(=O)Cn1cc(/C=C(\C#N)C(=O)NC2CC2)c2ccccc21 | inactive |
| Cc1nc(NC(=O)COC(=O)CCc2ccccc2)c(Cl)cc1Cl | inactive |
| CCc1nc(SCC(N)=O)c2c(=O)n(C)c(=O)n(C)c2n1 | inactive |
| O=C(Nc1ccc(S(=O)(=O)N2CCOCC2)cc1)c1cc(-c2ccccc2O)n[nH]1 | inactive |
| CCN(CC)S(=O)(=O)c1ccc(C(=O)Nc2nnc(COC)o2)cc1 | inactive |
| COc1cccc(-n2c(SCC(=O)Nc3cc(C)on3)nc3c([nH]c4ccccc43)c2=O)c1 | inactive |
| C=CC[n+]1c(/C=C/c2ccc(OC(C)=O)c(OC)c2)ccc2ccccc21 | inactive |
| COCc1c(C(=O)Nc2nc(C)cs2)oc2ccccc12 | inactive |
| COc1ccc(OC)c(S(=O)(=O)N2CCN(Cc3ccccc3)CC2)c1 | inactive |
| O=C(O)C(Nc1nc(C(F)(F)F)nc2ccccc12)c1ccccc1 (stereo not drawn) | inactive |
